Measured values as given in the supplement of paper PMC10849652.
Targets with a hit are over-represented here; the source holds about 7,900 in all. About 0.6% of all pairs of compound and target were hits. Unmarked numbers belong to inactive results.

Tests used:
Experiment in all cases: log2 fold change, soluble protein after heating vs DMSO (PISA); higher = thermal stabilisation; K562 cells, 10 uM, 30 min; active = over 0.2 and 3.5 SD of the protein, either way, in both replicates (recomputed)
bafetinib = compound: Cc1ccc(NC(=O)c2ccc(CN3CC[C@H](N(C)C)C3)c(C(F)(F)F)c2)cc1Nc1nccc(-c2cncnc2)n1 [bafetinib]
Procedure, shortened: (§1)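 Aliquots of K562 cells (2×10^6 cells/mL) treated with 10 μM compound for 30 min were heated for 3 min over 48°C-58°C. After pooling and extraction in PBS with 0.5% NP-40 at 4°C, soluble protein from a 21,000xg, 90 min spin was quantified by TMTpro 16plex LC-MS/MS with channel sums equalised. Thermal stability is expressed against control samples, from duplicates, as a log2 fold change.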

[1] = compound: Cc1cccc(CC(=O)N2CCc3c2ccc(-c2cn(C)c4ncnc(N)c24)c3F)n1
Procedure, shortened: as §1

nilotinib = compound: Cc1cn(-c2cc(NC(=O)c3ccc(C)c(Nc4nccc(-c5cccnc5)n4)c3)cc(C(F)(F)F)c2)cn1 [nilotinib]
Procedure, shortened: as §1

[2] = compound: Cc1nc(Nc2n[nH]c3c2CN(C(=O)N[C@H](CN(C)C)c2ccccc2)C3(C)C)c2sccc2n1
Procedure, shortened: as §1

dasatinib = compound: Cc1nc(Nc2ncc(C(=O)Nc3c(C)cccc3Cl)s2)cc(N2CCN(CCO)CC2)n1 [dasatinib]
Procedure, shortened: as §1

[3] = compound: Cc1ncc(-c2ccnc(Nc3ccc(S(C)(=O)=O)cc3)n2)n1C(C)C
Procedure, shortened: as §1

[4] = compound: Cn1cc(-c2ccc3c(c2)CCN3C(=O)Cc2cccc(C(F)(F)F)c2)c2c(N)ncnc21
Procedure, shortened: as §1

[5] = compound: Cn1cc(-c2ccc3nnc(C(F)(F)c4ccc5ncccc5c4)n3n2)cn1
Procedure, shortened: as §1

tipifarnib = compound: Cn1cncc1[C@@](N)(c1ccc(Cl)cc1)c1ccc2c(c1)c(-c1cccc(Cl)c1)cc(=O)n2C [tipifarnib]
Procedure, shortened: as §1

mubritinib = compound: FC(F)(F)c1ccc(/C=C/c2nc(COc3ccc(CCCCn4ccnn4)cc3)co2)cc1 [mubritinib]
Procedure, shortened: as §1

[6] = compound: NC(=O)Nc1cc(-c2cccc(F)c2)sc1C(=O)N[C@H]1CCCNC1
Procedure, shortened: as §1

[7] = compound: NC(=O)c1cnc(N[C@@H]2CCCC[C@@H]2N)nc1Nc1cccc(-n2nccn2)c1
Procedure, shortened: as §1

[8] = compound: NC1(c2ccc(-c3nc4ccn5c(=O)[nH]nc5c4cc3-c3ccccc3)cc2)CCC1
Procedure, shortened: as §1

[9] = compound: NCC(=O)Nc1ccc(-n2nc(C(F)(F)F)cc2-c2ccc3c(ccc4ccccc43)c2)cc1
Procedure, shortened: as §1

entinostat = compound: Nc1ccccc1NC(=O)c1ccc(CNC(=O)OCc2cccnc2)cc1 [entinostat]
Procedure, shortened: as §1

vorinostat = compound: O=C(CCCCCCC(=O)Nc1ccccc1)NO [vorinostat]
Procedure, shortened: as §1

citarinostat = compound: O=C(CCCCCCNC(=O)c1cnc(N(c2ccccc2)c2ccccc2Cl)nc1)NO [citarinostat]
Procedure, shortened: as §1

silmitasertib = compound: O=C(O)c1ccc2c(c1)nc(Nc1cccc(Cl)c1)c1ccncc12 [silmitasertib]
Procedure, shortened: as §1

[10] = compound: O=C1NC(=O)C(c2cnc3ccccn23)=C1c1cn2c3c(cc(F)cc13)CN(C(=O)N1CCCCC1)CC2
Procedure, shortened: as §1

[11] = compound: c1cc(OCCN2CCCCC2)cc(-c2n[nH]c3ccc(-c4nnc[nH]4)cc23)c1
Procedure, shortened: as §1

Chain of UniProt Q9Y692 (Q9Y692 whole entry, looked up): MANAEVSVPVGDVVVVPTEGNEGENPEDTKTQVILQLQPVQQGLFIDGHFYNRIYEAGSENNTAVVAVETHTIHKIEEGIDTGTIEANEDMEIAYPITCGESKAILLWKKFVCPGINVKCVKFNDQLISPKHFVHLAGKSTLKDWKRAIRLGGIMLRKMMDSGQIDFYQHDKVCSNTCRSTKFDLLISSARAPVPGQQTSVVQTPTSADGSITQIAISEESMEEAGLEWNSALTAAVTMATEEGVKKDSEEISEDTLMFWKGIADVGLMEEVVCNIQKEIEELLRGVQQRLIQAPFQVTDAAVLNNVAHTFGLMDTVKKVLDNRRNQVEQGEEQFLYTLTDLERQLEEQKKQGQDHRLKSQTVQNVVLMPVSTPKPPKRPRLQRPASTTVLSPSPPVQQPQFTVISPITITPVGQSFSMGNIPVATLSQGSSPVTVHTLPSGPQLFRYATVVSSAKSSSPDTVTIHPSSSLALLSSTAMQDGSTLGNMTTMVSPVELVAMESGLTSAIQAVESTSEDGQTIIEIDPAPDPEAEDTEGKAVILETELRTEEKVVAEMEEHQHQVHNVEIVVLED
Chain of UniProt P22830 (P22830 whole entry, looked up): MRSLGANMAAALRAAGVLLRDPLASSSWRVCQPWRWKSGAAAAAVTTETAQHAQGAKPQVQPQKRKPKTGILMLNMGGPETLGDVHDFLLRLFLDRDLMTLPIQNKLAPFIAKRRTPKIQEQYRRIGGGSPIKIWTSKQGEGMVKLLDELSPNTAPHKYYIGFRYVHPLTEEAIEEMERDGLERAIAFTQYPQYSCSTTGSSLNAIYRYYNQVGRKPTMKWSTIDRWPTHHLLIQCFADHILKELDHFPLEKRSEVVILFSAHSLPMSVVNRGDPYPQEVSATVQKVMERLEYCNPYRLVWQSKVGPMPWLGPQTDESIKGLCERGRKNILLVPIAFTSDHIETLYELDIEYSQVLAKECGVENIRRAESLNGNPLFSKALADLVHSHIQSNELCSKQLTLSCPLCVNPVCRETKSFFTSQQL
Chain of UniProt Q96I24 (Q96I24 whole entry, looked up): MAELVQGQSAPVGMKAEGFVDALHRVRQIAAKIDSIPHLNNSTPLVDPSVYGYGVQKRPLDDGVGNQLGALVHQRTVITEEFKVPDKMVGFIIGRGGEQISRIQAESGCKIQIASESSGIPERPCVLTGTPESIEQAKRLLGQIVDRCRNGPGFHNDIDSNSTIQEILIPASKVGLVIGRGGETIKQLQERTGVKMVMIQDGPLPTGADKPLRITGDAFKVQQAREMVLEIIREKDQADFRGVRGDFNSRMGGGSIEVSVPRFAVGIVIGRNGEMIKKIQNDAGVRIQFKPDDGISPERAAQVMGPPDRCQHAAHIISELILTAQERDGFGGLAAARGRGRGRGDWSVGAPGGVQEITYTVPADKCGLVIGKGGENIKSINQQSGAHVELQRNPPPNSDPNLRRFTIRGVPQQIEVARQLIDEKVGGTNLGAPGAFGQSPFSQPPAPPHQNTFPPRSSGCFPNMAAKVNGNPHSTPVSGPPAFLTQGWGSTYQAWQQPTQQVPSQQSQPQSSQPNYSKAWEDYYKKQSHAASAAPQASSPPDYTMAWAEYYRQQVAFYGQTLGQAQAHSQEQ
Chain of UniProt Q9H0R8 (Q9H0R8 whole entry, looked up): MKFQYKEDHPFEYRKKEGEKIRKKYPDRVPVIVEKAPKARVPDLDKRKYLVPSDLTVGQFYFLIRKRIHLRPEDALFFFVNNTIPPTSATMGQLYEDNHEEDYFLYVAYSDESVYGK
Chain of UniProt P78417 (P78417 whole entry, looked up): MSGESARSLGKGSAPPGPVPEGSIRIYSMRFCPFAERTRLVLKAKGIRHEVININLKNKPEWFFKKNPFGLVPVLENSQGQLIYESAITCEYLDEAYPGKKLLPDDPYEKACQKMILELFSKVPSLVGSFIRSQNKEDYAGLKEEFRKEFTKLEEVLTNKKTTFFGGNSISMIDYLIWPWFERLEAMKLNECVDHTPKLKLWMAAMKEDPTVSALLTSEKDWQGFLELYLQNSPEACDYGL
Chain of UniProt Q92538 (Q92538 whole entry, looked up): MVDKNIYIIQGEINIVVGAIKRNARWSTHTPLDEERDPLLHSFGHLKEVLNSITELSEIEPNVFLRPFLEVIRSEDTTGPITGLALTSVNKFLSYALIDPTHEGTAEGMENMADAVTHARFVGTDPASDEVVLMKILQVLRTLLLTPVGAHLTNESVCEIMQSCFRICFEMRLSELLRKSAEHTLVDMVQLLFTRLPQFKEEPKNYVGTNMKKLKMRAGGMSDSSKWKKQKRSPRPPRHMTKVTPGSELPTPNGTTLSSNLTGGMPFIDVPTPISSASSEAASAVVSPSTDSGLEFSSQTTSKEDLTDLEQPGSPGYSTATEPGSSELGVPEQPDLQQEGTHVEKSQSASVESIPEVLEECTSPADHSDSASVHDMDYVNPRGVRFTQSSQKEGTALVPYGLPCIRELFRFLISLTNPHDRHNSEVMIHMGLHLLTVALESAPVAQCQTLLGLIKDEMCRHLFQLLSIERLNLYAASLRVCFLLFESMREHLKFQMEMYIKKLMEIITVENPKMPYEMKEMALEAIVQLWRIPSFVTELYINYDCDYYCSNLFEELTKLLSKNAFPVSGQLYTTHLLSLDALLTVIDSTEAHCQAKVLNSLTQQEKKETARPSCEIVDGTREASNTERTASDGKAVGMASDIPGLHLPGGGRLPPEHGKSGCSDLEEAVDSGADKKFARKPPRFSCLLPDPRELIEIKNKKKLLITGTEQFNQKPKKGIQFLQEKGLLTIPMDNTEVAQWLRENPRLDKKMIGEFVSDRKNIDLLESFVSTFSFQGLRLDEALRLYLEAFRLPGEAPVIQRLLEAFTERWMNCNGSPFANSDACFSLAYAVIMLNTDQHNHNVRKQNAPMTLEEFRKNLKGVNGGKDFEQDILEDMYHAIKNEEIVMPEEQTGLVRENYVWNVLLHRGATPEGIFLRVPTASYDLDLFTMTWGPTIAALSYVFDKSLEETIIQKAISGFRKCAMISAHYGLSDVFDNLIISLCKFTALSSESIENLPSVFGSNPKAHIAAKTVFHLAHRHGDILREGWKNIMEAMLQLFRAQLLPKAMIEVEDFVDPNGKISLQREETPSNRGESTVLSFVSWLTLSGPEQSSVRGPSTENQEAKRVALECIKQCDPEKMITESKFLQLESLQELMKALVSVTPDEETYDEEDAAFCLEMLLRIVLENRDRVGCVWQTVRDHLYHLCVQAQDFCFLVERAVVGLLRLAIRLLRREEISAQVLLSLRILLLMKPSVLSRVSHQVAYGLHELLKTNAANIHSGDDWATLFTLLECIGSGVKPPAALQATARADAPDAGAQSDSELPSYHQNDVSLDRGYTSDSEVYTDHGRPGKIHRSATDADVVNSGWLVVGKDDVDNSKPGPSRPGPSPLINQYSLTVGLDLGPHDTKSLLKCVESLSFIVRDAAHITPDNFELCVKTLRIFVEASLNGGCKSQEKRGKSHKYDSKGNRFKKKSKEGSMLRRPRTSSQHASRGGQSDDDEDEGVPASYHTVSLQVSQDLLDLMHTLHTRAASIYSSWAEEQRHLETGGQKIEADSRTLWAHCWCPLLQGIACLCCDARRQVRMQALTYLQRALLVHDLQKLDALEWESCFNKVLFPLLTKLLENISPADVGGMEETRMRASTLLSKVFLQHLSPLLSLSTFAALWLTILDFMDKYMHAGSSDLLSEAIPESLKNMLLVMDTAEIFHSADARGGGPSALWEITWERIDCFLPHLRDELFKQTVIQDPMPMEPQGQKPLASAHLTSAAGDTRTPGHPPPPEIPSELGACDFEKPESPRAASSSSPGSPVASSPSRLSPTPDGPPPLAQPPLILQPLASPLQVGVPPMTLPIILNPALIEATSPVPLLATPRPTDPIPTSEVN
Chain of UniProt Q9BUJ2 (Q9BUJ2 whole entry, looked up): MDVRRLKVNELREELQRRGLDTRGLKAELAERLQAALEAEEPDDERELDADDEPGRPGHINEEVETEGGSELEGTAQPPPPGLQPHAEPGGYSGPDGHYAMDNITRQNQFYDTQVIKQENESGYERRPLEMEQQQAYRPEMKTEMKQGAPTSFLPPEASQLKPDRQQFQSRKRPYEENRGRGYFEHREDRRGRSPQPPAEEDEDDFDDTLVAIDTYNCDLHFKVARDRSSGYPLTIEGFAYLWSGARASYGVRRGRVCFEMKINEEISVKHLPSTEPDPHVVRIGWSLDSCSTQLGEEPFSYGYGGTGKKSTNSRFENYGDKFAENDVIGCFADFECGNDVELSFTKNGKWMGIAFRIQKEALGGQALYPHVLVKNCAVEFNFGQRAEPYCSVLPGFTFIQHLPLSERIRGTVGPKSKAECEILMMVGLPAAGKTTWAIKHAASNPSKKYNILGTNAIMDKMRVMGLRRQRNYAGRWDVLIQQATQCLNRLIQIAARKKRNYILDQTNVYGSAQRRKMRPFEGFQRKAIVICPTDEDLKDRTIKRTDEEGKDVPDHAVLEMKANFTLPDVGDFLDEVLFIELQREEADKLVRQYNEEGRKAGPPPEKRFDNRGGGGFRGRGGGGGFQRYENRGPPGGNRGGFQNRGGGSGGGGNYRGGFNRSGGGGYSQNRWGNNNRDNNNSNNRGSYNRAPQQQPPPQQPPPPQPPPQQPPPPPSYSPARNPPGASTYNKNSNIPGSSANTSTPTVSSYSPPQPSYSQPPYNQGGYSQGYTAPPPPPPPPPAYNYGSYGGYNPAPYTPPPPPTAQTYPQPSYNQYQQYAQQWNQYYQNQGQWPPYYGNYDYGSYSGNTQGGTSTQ
Chain of UniProt P63218 (P63218 whole entry, looked up): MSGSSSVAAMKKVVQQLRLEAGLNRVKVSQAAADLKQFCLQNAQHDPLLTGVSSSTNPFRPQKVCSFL

| Target | log2 fold change (bafetinib) | log2 fold change [1] | log2 fold change (nilotinib) | log2 fold change [2] | log2 fold change (dasatinib) | log2 fold change [3] | log2 fold change [4] | log2 fold change [5] | log2 fold change (tipifarnib) | log2 fold change (mubritinib) | log2 fold change [6] | log2 fold change [7] | log2 fold change [8] | log2 fold change [9] | log2 fold change (entinostat) | log2 fold change (vorinostat) | log2 fold change (citarinostat) | log2 fold change (silmitasertib) | log2 fold change [10] | log2 fold change [11] |
| --- | --- | --- | --- | --- | --- | --- | --- | --- | --- | --- | --- | --- | --- | --- | --- | --- | --- | --- | --- | --- |
| GMEB1 (UniProt Q9Y692) | -0.12 | -0.048 | -0.04 | -0.036 | -0.06 | 0.001 | 0.019 | 0.044 | -0.204 | -0.03 | 0.066 | -0.072 | -0.047 | 0.027 | 0.073 | 0.001 | 0.057 | 0.112 | -0.053 | -0.004 |
| GNG5 (UniProt P63218) | 0.013 | -0.048 | 0.12 | 0.023 | 0.06 | -0.051 | 0.027 | 0.169 | 0.027 | 0.039 | -0.029 | 0.071 | 0.056 | 0.086 | 0.082 | -0.127 | -0.021 | 0.017 | -0.156 | -0.057 |
| IFRD2 isoform 2 (UniProt Q12894) | -0.083 | -0.019 | 0.153 | 0.047 | 0.028 | 0.236 | 0.07 | -0.176 | 0.08 | 0.073 | -0.044 | -0.279 | 0.003 | 0.11 | -0.2 | -0.244 | -0.028 | 0.276 | -0.008 | 0.046 |
| GBF1 (UniProt Q92538) | 0.014 | 0.081 | -0.117 | -0.109 | -0.113 | -0.001 | -0.079 | -0.049 | -0.15 | 0.093 | -0.026 | -0.012 | -0.122 | -0.058 | 0.053 | 0.144 | 0.124 | -0.018 | -0.001 | -0.023 |
| GSTO1 (UniProt P78417) | 0.021 | 0.148 | -0.009 | -0.021 | -0.007 | -0.009 | 0.019 | -0.004 | -0.014 | 0.018 | -0.015 | -0.002 | 0.022 | 0.001 | -0.022 | 0.058 | 0.039 | -0.047 | 0.018 | -0.022 |
| GABARAPL1 isoform 2 (UniProt Q9H0R8) | -0.171 | 0.006 | -0.05 | -0.028 | -0.031 | 0.017 | -0.016 | 0.003 | -0.075 | 0.044 | -0.051 | -0.13 | -0.252 (active) | -0.134 | -0.009 | -0.028 | 0.038 | -0.083 | -0.049 | 0.021 |
| FBXO7 (UniProt Q9Y3I1) | -0.026 | -0.006 | 0.003 | 0.059 | -0.102 | 0 | 0.065 | -0.002 | 0.072 | 0.07 | 0.061 | -0.052 | -0.077 | -0.044 | 0.038 | 0.097 | 0.013 | 0.031 | -0.026 | -0.052 |
| FECH isoform 2 (UniProt P22830) | 0.315 | -0.125 | 0.189 | -0.04 | 0.46 | 0.134 | 0.549 | 0.248 | 0.134 | 0.034 | -0.031 | 0.171 | 0.288 | 0.021 | -0.01 | -0.228 | -0.031 | -0.035 | 0 | 0.38 |
| HPCAL1 (UniProt P37235) | -0.09 | 0.027 | -0.076 | 0.033 | -0.031 | -0.028 | -0.011 | 0.053 | -0.032 | 0.016 | 0.033 | -0.014 | -0.152 | -0.032 | 0.006 | -0.018 | 0.032 | 0.028 | -0.03 | -0.032 |
| HNRNPH2 (UniProt P55795) | 0.056 | 0.006 | -0.09 | -0.231 | -0.061 | -0.103 | -0.021 | 0.041 | -0.236 | -0.115 | -0.073 | -0.03 | -0.124 | -0.077 | 0.016 | 0.114 | 0.06 | 0.031 | -0.007 | -0.086 |
| GALNT2 (UniProt Q10471) | -0.046 | 0.041 | -0.07 | -0.066 | -0.004 | 0.056 | 0.032 | -0.018 | 0.008 | 0.008 | 0 | -0.042 | -0.125 | 0.002 | -0.018 | 0.033 | 0.064 | -0.021 | -0.034 | 0.005 |
| FUBP3 (UniProt Q96I24) | -0.035 | 0.009 | -0.051 | 0.035 | -0.024 | 0.167 | -0.059 | -0.045 | 0.014 | -0.052 | -0.023 | 0.024 | -0.048 | -0.011 | 0.003 | 0.062 | -0.005 | 0.045 | 0.186 | 0.006 |
| GALNT4 (UniProt Q8N4A0) | -0.042 | -0.042 | -0.049 | 0.006 | -0.021 | 0.042 | 0.079 | -0.005 | 0.038 | 0.035 | -0.013 | -0.117 | -0.072 | -1.32 (active) | -0.064 | 0.055 | 0.009 | 0.003 | 0.051 | -0.064 |
| FNTA (UniProt P49354) | -0.024 | -0.009 | -0.002 | 0.104 | 0.165 | 0.019 | 0.036 | 0.091 | 0.429 (active) | 0.013 | 0.009 | 0.061 | 0.028 | 0 | -0.02 | 0.004 | -0.02 | 0.016 | -0.001 | 0.696 (active) |
| GLUL (UniProt P15104) | -0.027 | -0.038 | -0.061 | 0.062 | 0.015 | -0.148 | -0.035 | -0.085 | 0.011 | -0.112 | 0.059 | -0.104 | 0.061 | 0.018 | -0.009 | 0.04 | -0.024 | 0.032 | -0.012 | -0.087 |
| HNRNPUL1 (UniProt Q9BUJ2) | -0.011 | -0.069 | -0.032 | -0.008 | -0.061 | 0.041 | -0.03 | -0.007 | 0.059 | -0.231 (active) | -0.059 | 0.028 | -0.081 | -0.059 | -0.012 | 0.03 | 0.002 | 0.034 | 0.08 | -0.046 |
